Targets with a hit are over-represented here; the source holds about 7,900 in all. About 0.6% of all pairs of compound and target were hits.
What was measured:
Assay in all cases: log2 fold change, soluble protein after heating vs DMSO (PISA); higher = thermal stabilisation; K562 cells, 10 uM, 30 min; active = over 0.2 and 3.5 SD of the protein, either way, in both replicates (recomputed)
erlotinib = compound: C#Cc1cccc(Nc2ncnc3cc(OCCOC)c(OCCOC)cc23)c1 [erlotinib]
Summary of the method: (§1)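 Values are thermal stability changes relative to control samples and are taken from duplicates. They are stated as log2 fold changes. Before quantification by TMTpro 16plex LC-MS/MS with equalised channel sums, K562 cells at 2×10^6 cells/mL were treated with 10 μM compound for 30 min, heated in aliquots for 3 min across 48°C-58°C, pooled, extracted in PBS with 0.5% NP-40 at 4°C, and centrifuged at 21,000xg for 90 min to give the soluble supernatant.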

[1] = compound: C/C(=N\NC(=O)C1=CC(=CC=C1)S(=O)(=O)N2CCOCC2)/C3=C(C=CC(=C3)Cl)O
Summary of the method: as §1

[2] = compound: C1=CC(=C(C=C1Cl)C2=NC3=NC=CN=C3C(=N2)NC4=CC=NC=C4)F
Summary of the method: as §1

[3] = compound: C1=CC(=CC=C1C2=NC3=C(N2)C=C(C=C3)C(=O)N)OC4=CC=C(C=C4)Cl
Summary of the method: as §1

[4] = compound: C1=CC2=C(C=CC(=C2)/C=C\3/C(=O)NC(=NCC4=CC=CS4)S3)N=C1
Summary of the method: as §1

[5] = compound: C1=CC2=NC=CN=C2C=C1/C=C/3\C(=O)NC(=O)S3
Summary of the method: as §1

[6] = compound: C1=CC=C(C=C1)C2=NC(=C(N2)C3=CC=NC=C3)C4=CC(=C(C=C4)Cl)O
Summary of the method: as §1

[7] = compound: C1=CC=C2C(=C1)C3=NNC4=CC=CC(=C43)C2=O
Summary of the method: as §1

[8] = compound: C1CCN(C1)C(=O)NC2=CC=CC(=C2)NC3=NC=C(C(=N3)NCCC4=CN=CN4)Br
Summary of the method: as §1

[9] = compound: C1CN(CCC1(CC2=CC=C(C=C2)Cl)N)C3=NC=NC4=C3C=CN4
Summary of the method: as §1

IRAK-1-4 Inhibitor I = compound: C1COCCN1CCN2C3=CC=CC=C3N=C2NC(=O)C4=CC(=CC=C4)[N+](=O)[O-] [IRAK-1-4 Inhibitor I]
Summary of the method: as §1

ibrutinib = compound: C=CC(=O)N1CCC[C@@H](n2nc(-c3ccc(Oc4ccccc4)cc3)c3c(N)ncnc32)C1 [ibrutinib]
Summary of the method: as §1

[10] = compound: CC(=O)c1cnc2ccc(-c3cc(Cl)c(O)c(Cl)c3)nc2c1N[C@H]1CC[C@H](CN(C)C)CC1
Summary of the method: as §1

ralimetinib = compound: CC(C)(C)Cn1c(N)nc2ccc(-c3[nH]c(C(C)(C)C)nc3-c3ccc(F)cc3)nc21 [ralimetinib]
Summary of the method: as §1

[11] = compound: CC(C)(O)CC(=O)NCCn1ccc2ncnc(Nc3ccc(Oc4cccc(C(F)(F)F)c4)c(Cl)c3)c21
Summary of the method: as §1

[12] = compound: CC(C)C1=C2N=C(C=C(N2N=C1)NCC3=CC=CC=C3)NCCCCCCN
Summary of the method: as §1

[13] = compound: CC(C)C[C@@H](C=O)NC(=O)[C@H](CC(C)C)NC(=O)[C@H](CC(C)C)NC(=O)OCc1ccccc1
Summary of the method: as §1

pinometostat = compound: CC(C)N(C[C@H]1O[C@@H](n2cnc3c(N)ncnc32)[C@H](O)[C@@H]1O)[C@H]1C[C@@H](CCc2nc3cc(C(C)(C)C)ccc3[nH]2)C1 [pinometostat]
Summary of the method: as §1

[14] = compound: CC1=C(C(CC(=O)N1)C2=CC=C(C=C2)C(F)(F)F)C(=O)NC3=C(C=C4C(=C3)C=NN4)F
Summary of the method: as §1

[15] = compound: CC1=C(C2=C(C=C1)C(=O)C3=CC=CC=C3N2CCCN)C
Summary of the method: as §1

Measured: log2 fold change

BCAP29 isoform 2 (UniProt Q9UHQ4)
Sequence of UniProt Q9UHQ4 (Q9UHQ4 whole entry, looked up): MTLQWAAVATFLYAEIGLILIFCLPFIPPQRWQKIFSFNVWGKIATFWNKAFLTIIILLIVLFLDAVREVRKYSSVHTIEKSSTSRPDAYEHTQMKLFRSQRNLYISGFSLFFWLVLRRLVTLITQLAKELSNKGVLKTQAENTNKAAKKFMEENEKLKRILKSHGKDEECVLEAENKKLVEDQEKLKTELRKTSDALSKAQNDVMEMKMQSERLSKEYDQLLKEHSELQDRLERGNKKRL
inactive: erlotinib -0.02 | [1] 0.002 | [2] 0.077 | [3] 0.062 | [4] -0.026 | [5] 0.086 | [6] -0.034 | [7] 0.038 | [8] 0.062 | [9] -0.022 | IRAK-1-4 Inhibitor I 0.051 | ibrutinib -0.014 | [10] 0.011 | ralimetinib -0.094 | [11] 0.111 | [12] -0.106 | [13] 0.007 | pinometostat -0.012 | [14] 0.026 | [15] 0.052

ABCC5 (UniProt O15440)
Sequence of UniProt O15440 (O15440 whole entry, looked up): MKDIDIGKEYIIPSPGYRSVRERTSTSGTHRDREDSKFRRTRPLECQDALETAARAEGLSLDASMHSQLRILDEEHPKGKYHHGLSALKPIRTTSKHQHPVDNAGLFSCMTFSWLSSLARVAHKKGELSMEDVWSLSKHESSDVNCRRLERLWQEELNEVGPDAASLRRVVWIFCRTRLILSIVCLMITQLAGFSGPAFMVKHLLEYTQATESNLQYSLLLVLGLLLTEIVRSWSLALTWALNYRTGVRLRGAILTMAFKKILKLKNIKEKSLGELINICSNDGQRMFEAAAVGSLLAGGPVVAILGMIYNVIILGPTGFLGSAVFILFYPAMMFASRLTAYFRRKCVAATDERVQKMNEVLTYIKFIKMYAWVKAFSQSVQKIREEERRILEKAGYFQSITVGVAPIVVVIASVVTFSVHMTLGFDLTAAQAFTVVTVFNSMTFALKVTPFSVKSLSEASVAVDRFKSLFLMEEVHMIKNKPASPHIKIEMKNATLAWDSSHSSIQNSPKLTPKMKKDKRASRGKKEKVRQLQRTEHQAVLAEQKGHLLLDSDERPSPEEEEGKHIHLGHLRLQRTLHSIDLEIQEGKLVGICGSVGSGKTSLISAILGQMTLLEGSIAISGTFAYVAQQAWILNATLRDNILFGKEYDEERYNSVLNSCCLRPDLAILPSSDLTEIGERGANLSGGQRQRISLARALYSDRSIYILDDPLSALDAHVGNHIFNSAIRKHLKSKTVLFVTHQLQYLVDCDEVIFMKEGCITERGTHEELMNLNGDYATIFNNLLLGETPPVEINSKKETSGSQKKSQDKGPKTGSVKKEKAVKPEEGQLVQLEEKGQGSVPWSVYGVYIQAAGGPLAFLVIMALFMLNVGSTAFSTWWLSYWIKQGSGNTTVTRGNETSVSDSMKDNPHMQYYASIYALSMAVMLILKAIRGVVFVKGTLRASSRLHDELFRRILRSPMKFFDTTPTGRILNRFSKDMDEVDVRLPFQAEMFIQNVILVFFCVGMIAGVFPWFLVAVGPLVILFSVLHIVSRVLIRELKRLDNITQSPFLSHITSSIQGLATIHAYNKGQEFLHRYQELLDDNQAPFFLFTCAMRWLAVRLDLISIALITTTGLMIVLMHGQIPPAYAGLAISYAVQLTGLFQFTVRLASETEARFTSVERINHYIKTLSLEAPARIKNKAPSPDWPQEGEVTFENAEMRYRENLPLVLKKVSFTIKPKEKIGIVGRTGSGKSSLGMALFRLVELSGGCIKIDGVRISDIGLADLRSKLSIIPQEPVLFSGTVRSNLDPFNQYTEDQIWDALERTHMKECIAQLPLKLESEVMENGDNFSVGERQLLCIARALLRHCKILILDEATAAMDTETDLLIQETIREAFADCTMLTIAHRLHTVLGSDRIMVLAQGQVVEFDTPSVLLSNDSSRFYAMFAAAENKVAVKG
inactive: erlotinib -0.027 | [1] 0.035 | [2] 0.064 | [3] -0.004 | [4] 0.059 | [5] -0.048 | [6] -0.014 | [7] -0.071 | [8] -0.037 | [9] 0.129 | IRAK-1-4 Inhibitor I -0.035 | ibrutinib -0.082 | [10] 0 | ralimetinib 0.001 | [11] -0.121 | [12] 0.119 | [13] 0.046 | pinometostat 0.086 | [14] 0.038 | [15] 0.116

ASNS (UniProt P08243)
Sequence of UniProt P08243 (P08243 whole entry, looked up): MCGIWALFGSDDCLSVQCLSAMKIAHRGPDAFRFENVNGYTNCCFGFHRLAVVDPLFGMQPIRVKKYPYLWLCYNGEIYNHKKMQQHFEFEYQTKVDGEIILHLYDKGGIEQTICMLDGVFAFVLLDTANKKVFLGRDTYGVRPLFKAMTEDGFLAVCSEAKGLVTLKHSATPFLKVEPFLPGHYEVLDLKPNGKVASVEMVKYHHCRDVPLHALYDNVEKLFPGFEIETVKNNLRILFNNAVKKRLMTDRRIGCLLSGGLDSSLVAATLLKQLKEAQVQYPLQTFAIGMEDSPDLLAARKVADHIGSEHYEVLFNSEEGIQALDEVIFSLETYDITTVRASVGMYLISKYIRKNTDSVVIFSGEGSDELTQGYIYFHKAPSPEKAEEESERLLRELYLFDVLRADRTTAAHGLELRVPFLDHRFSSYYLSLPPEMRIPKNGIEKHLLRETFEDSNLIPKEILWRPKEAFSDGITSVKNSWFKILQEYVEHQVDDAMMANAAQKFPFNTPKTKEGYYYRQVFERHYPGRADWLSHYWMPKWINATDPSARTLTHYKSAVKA
inactive: erlotinib 0.006 | [1] 0.004 | [2] 0.053 | [3] -0.015 | [4] 0.012 | [5] -0.011 | [6] 0.034 | [7] -0.008 | [8] 0.002 | [9] 0.02 | IRAK-1-4 Inhibitor I 0.046 | ibrutinib 0.015 | [10] 0.006 | ralimetinib -0.033 | [11] -0.029 | [12] 0.017 | [13] -0.003 | pinometostat -0.034 | [14] -0.007 | [15] -0.007

AHCYL1 (UniProt O43865)
Sequence of UniProt O43865 (O43865 whole entry, looked up): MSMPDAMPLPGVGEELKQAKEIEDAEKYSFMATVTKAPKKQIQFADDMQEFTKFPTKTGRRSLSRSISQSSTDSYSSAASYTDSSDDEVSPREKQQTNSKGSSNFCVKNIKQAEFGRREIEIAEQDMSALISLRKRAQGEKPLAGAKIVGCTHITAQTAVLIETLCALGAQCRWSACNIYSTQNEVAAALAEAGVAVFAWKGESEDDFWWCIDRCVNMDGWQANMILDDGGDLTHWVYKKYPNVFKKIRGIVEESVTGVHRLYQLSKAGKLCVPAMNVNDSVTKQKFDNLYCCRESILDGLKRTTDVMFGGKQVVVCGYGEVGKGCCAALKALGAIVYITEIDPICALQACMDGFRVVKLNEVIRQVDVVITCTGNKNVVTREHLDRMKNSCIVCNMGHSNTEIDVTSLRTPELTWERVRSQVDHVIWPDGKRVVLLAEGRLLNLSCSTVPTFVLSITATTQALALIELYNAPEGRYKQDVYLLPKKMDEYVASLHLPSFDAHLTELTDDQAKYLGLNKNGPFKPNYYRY
active: [10] 0.337
inactive: erlotinib 0.083 | [1] -0.032 | [2] -0.008 | [3] -0.042 | [4] 0.001 | [5] 0.086 | [6] 0.09 | [7] 0.118 | [8] 0.077 | [9] 0.104 | IRAK-1-4 Inhibitor I 0.035 | ibrutinib 0.062 | ralimetinib 0.008 | [11] -0.016 | [12] 0.014 | [13] 0.001 | pinometostat -0.048 | [14] -0.033 | [15] -0.004

ACTR1B (UniProt P42025)
Sequence of UniProt P42025 (P42025 whole entry, looked up): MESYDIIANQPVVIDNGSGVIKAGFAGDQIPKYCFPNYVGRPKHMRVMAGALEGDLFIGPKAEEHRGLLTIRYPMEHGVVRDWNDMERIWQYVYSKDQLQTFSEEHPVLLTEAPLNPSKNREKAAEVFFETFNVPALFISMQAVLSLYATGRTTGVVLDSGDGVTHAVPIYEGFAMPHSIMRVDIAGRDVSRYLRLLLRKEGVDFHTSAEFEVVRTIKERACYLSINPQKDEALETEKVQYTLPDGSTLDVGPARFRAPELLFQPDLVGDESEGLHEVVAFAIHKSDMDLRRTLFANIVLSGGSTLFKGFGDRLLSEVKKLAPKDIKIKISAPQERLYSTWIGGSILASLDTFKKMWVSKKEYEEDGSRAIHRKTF
inactive: erlotinib -0.13 | [1] -0.048 | [2] -0.145 | [3] 0.041 | [4] 0.02 | [5] 0.002 | [6] -0.037 | [7] -0.017 | [8] -0.02 | [9] 0.011 | IRAK-1-4 Inhibitor I 0.066 | ibrutinib 0.003 | [10] -0.041 | ralimetinib 0.07 | [11] -0.065 | [12] 0.042 | [13] -0.071 | pinometostat 0.003 | [14] -0.099 | [15] -0.013

BCLAF1 (UniProt Q9NYF8)
active: [10] -0.503
inactive: erlotinib 0.036 | [1] 0.075 | [2] -0.046 | [3] 0.082 | [4] -0.304 | [5] -0.018 | [6] 0.143 | [7] -0.063 | [8] -0.089 | [9] -0.15 | IRAK-1-4 Inhibitor I -0.265 | ibrutinib 0.016 | ralimetinib 0.124 | [11] 0.094 | [12] -0.353 | [13] -0.027 | pinometostat -0.039 | [14] 0.021 | [15] -0.076

AKT2 (UniProt P31751)
Sequence of UniProt P31751 (P31751 whole entry, looked up): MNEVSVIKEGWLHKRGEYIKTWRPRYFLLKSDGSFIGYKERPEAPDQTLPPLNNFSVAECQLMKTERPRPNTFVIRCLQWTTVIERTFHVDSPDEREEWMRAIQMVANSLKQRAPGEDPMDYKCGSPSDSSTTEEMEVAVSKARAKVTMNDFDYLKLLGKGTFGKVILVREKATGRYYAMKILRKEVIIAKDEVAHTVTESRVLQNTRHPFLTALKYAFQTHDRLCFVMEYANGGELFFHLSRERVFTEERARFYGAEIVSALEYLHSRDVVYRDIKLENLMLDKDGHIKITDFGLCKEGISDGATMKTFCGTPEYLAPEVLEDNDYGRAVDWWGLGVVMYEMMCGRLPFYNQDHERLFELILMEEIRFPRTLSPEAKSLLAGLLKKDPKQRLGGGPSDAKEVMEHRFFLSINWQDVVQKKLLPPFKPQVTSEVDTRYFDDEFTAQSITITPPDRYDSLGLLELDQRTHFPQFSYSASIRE
inactive: erlotinib 0.014 | [1] 0.096 | [2] 0.094 | [3] 0.027 | [4] 0.068 | [5] -0.023 | [6] 0.019 | [7] 0.028 | [8] -0.068 | [9] 0.144 | IRAK-1-4 Inhibitor I -0.013 | ibrutinib -0.033 | [10] -0.039 | ralimetinib -0.015 | [11] -0.027 | [12] -0.179 | [13] 0 | pinometostat -0.016 | [14] 0.023 | [15] -0.011

ATP11A (UniProt P98196)
Sequence of UniProt P98196 (P98196 whole entry, looked up): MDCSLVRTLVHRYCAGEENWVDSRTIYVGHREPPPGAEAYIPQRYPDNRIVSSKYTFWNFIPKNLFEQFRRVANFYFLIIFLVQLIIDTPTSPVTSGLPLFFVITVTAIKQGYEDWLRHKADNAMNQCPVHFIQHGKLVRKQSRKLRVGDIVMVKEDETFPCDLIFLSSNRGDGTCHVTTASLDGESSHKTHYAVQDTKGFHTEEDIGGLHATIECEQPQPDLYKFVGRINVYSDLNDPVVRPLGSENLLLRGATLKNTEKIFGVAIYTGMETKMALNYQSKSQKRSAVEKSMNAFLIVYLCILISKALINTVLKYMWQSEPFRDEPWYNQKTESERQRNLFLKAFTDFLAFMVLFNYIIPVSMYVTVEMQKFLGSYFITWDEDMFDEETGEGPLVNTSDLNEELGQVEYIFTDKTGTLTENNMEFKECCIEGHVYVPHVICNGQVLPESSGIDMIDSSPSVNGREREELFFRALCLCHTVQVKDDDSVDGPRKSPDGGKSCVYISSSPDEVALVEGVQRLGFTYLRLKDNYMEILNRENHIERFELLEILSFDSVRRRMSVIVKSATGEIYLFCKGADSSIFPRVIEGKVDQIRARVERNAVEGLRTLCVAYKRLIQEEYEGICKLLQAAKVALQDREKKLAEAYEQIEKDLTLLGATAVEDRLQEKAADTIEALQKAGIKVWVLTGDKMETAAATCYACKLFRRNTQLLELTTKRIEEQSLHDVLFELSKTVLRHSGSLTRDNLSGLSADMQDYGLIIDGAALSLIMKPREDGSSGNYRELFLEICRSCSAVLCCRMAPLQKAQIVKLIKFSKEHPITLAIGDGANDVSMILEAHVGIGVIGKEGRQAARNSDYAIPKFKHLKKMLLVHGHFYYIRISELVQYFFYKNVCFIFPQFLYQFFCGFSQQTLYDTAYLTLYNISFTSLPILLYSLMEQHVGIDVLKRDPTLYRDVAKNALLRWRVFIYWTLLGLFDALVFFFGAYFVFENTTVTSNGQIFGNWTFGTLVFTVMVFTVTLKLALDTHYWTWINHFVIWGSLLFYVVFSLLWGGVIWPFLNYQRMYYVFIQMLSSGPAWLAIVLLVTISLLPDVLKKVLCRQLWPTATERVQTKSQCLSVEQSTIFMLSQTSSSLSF
inactive: erlotinib -0.038 | [1] 0.015 | [2] 0.004 | [3] 0.005 | [4] -0.038 | [5] 0.035 | [6] -0.048 | [7] -0.085 | [8] -0.035 | [9] 0.012 | IRAK-1-4 Inhibitor I -0.003 | ibrutinib 0.007 | [10] 0.018 | ralimetinib 0 | [11] -0.026 | [12] 0.073 | [13] 0.052 | pinometostat 0.004 | [14] 0.05 | [15] 0.036

Source: the supplement of paper PMC10849652
